Screening data (PubChem BioAssay)
Nrf2 ARE act: activators of Nrf2 (ARE) signaling | AREc32 ARE-luciferase reporter (MCF7-derived line), luminescence, 24 h | Potency, µM (doses to about 46.1 µM), for the others: at the top dose activation, most hits filed as activators | 0.31% of 410,000 active; note: % of control where 0% means no effect; nearly all actives have a fitted effect of over 65% in size
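Reporter line AREc32 (ARE-Fluc), seeded overnight in OPTI-MEM with 5% FBS; compound pin-transferred, 24 hr at 37 deg C, 5% CO2; luminescent read-out.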
A549 viability: counter-screen for Nrf2 inhibitors: cytotoxicity in A549 cells; A549 ARE-Fluc cells, CellTiter-Fluor viability, 18-24 h; Potency, µM (doses to about 46 µM), inactives show at the top dose activity change, negative = cytotoxicity, actives largely listed as inhibitors; 0.16% of 390,000 active; note: % is set by controls: 0 for no effect and ±100 for the full control effect
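Cytotoxicity counterscreen: CellTiter-Fluor fluorescence was measured in A549 ARE_Fluc cells after 18-24 h of compound exposure in a concentration series. The subsequent BugLite luminescent read reports ARE-luciferase activity.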
Nrf2 inh: blocks Nrf2 signaling; A549 ARE-Fluc reporter, luciferase luminescence, 18-24 h; 2.1% of 360,000 active; Potency, µM (titrated, usually from 46 µM), for the others: top-dose activity change, negative = inhibition, actives largely listed as inhibitors; AID 504444; note: % is set by controls: 0 for no effect and ±100 for the full control effect; nearly all actives have a fitted effect of over 60% in size
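Cells were seeded and rested 2 h, then exposed to compounds for 18-24 h. CellTiter-Fluor was read first as a viability measure. BugLite was added 15 min before the final luminescent read of ARE-luciferase activity in A549 cells.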
TGFb SMAD3 inh: blocks TGF-b signaling | HepG2 CAGA-GFP TGF-b/SMAD3 reporter, GFP fluorescence, 18 h; TGF-beta stimulated, 500 pg/mL final | Potency, µM (doses to about 46.1 µM), for inactives: top-dose activity, negative = inhibition, usual class: inhibitors | 1.2% of 410,000 active | AID 588855; note: % is set by controls: 0 for no effect and ±100 for the full control effect; nearly all actives have a fitted effect of over 65% in size
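Read-out: total well GFP (ex488/em500-530) summed from mean per-cell fluorescence. Cells: HEPG2 CAGA-GFP, 1% FBS DMEM, 18 h at 37 degrees C with 500 pg/mL final TGF-beta. Unstimulated wells served as the full-inhibition control; stimulated DMSO wells = 0%.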
HepG2 viability: HepG2 cytotoxicity, counter-screen for TGF-b inhibitors. HepG2 CAGA-GFP viability, ATP luminescence, 18 h. Potency, µM (doses to about 46.1 µM), without a hit: at the top dose activity change, negative = cytotoxicity, most hits filed as cytotoxic. 0.76% of 410,000 active. AID 588856
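CellTiter-Glo luminescence gave cytotoxicity after 18 hours at 37 degrees C. The cells were HepG2 CAGA-GFP in 1% FBS DMEM, stimulated with 500 pg/mL TGF-beta after compound addition. %Activity was normalised to no-cell wells (complete cell-killing) and DMSO (no toxicity), and curves were fitted and classified.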
Starred values were filed as active, the others as inactive; i = inactive; u = inconclusive; x = no result given; ! = not active in a repeat. Most compounds without a hit are left out; they make up all but 3.6% or so of the library. Calls come from the whole dose curve; as a rule, active = well fitted curve in the direction sought with a large enough effect; inconclusive = small, poorly fitted or top-dose-only effect, or another doubt; inactive = no such curve, though single readings can be large; an effect the other way counts as inactive or inconclusive. Potency is the fitted concentration of half-maximal effect.

SMILES	Nrf2 ARE act	A549 viability	Nrf2 inh	TGFb SMAD3 inh	HepG2 viability
CCCCOc1ccccc1-c1ccccc1CN1[C@@H](C(C)C)COCCS1(=O)=O	7%	4%	u	u	-39%
COc1cccc(NC(=O)CC(=O)c2ccc([N+](=O)[O-])cc2)c1	8%	1%	-28%	u	-12%
COc1ccc(NC(=O)C2CCN(S(=O)(=O)c3ccc4c(c3)NC(=O)C(C)S4)CC2)cc1 (stereo unspecified)	1%	-3%	23µM*	u	-11%
CCN(c1ccccc1)S(=O)(=O)c1ccc(C(=O)N(C)Cc2cccs2)cc1	-1%	4%	-23%	-25%	-8%
CN(C)CCNC(=O)/C(=N\O)c1ccccn1	0%	6%	11%	0%	-1%
C=CC[C@H](CC(=O)N(CCO)Cc1ccccc1)C(=O)NC[C@H](OC(=O)[C@@H](CC=C)Cc1ccc(F)cc1)c1ccccc1	-5%	u	18µM*	u	-40%
Cc1ccc2onc(CC(=O)N3CCN(c4ccccc4F)CC3)c2c1	0%	-3%	-26%	-3%	-19%
COc1cc2ccccc2cc1C(=O)N1CCN(c2nc3c(F)cc(F)cc3s2)CC1	0%	7%	x	7.1µM*	-22%
CCOC1(c2ccccc2)CC1C(=O)N/N=C/c1cccc([N+](=O)[O-])c1 (stereo unspecified)	9%	-8%	18µM*	u	15%
CN(C)c1ccc(CNCCC(Cc2ccccc2)c2ccco2)cc1 (stereo unspecified)	6%	-5%	0%	u	i
Cc1ccc(S(=O)(=O)NCC(=O)OCC(=O)N(Cc2ccccc2)C(C)(C)C)cc1	0%	-3%	-6%	u	10%
COc1ccc(CCNC(=O)C2CCN(S(=O)(=O)c3ccc(SC)cc3)CC2)cc1	0%	-7%	u	u	-34%
CCCCC(=O)NC(Nc1nc(C2CC2)cs1)(C(=O)OCC)C(F)(F)F (stereo unspecified)	0%	-5%	-19%	0%	1%
CCn1c2ccccc2c2cc(/C=N/NC(=O)c3ccc(O)cc3)ccc21	11%	u	u	u	10%
CC1CCc2cc(F)ccc2N1C(=O)CSc1nnc2c(n1)[nH]c1ccc(F)cc12 (stereo unspecified)	0%	u	21µM*	-1%	-3%
Cc1ccc(-c2noc(CSc3nnc(Cc4ccccc4)n3-c3cccc(C)c3)n2)cc1	0%	u	26µM*	u	-74%
CCc1ccc(NC2=CC(=O)C(=O)c3ccccc32)cc1	-2%	u	u	2µM*	2.8µM*
CCOc1ccc(C2NC(=O)c3n[nH]c(C)c32)cc1 (stereo unspecified)	-1%	-6%	-2%	1%	-1%
CN(C(=O)c1ccncc1)C1CCS(=O)(=O)C1 (stereo unspecified)	-1%	-7%	1%	-4%	11%
Cc1nc(NC(=O)c2ccccc2)sc1-c1csc(NCc2ccccc2)n1	3%	-16%	21µM*	7%	-15%
Cc1ccccc1C(=O)NC(=S)Nc1ccc(S(=O)(=O)N2CCOCC2)cc1	-1%	3%	13µM*	13%	-9%
COc1ccc2c(ccc[n+]2[O-])c1	3%	-1%	-9%	-2%	1%
CCc1c(C2(O)CCCCC2)[nH]c2cc(C(F)(F)F)ccc12	-1%	-20%	u	u	14µM*
CN=c1scc(-c2ccccc2F)n1/N=C/c1ccc(O)c(O)c1O	17%	u	12µM*	u	6%
CN1OC[C@@H]2CN(Cc3ccccc3)[C@H](c3cccc(-c4ccc(C#N)cc4)c3)C[C@@H]21	8%	-1%	-7%	10µM*	-30%
SMILES	Nrf2 ARE act	A549 viability	Nrf2 inh	TGFb SMAD3 inh	HepG2 viability
O=C(Nc1nc2c(F)cccc2s1)c1ccco1	7.1µM*	1%	u	-12%	-3%
Cn1nnnc1SCC(=O)N1CCN(c2ccc(Cl)cc2)CC1	0%	-1%	u	u	-13%
COc1ccc(S(=O)(=O)N(C)c2ccc(C(=O)N3CCCCC3)cc2)cc1OC	2%	5%	12µM*	4%	-11%
Cc1ccnc(NC(=O)C2CCN(S(=O)(=O)c3ccc4c(c3)CC(C)N4C(=O)C3CCC3)CC2)c1 (stereo unspecified)	1%	-11%	u	-28%	-7%
O=C1NC(=S)S/C1=C\c1coc2ccc(O)cc2c1=O	3%	u	-14%	-2%	-37%
C=CCN1C=C/C(=C\C=C(C#N)C#N)c2ccccc21	3%	18µM*	u	-17%	1%
COc1cccc(OCCSc2nc3ccccc3n2CC(=O)N2CCCCC2)c1	1%	-15%	18µM*	-9%	-19%
CNC[C@@H](CC1CCCCC1)NC[C@H](CC(C)C)NCCc1cccc(C(F)(F)F)c1	-3%	u	u	u	10µM*
CC(OC(=O)/C=C/c1ccc2ccccc2n1)C(=O)N(C)c1ccccc1 (stereo unspecified)	0%	-5%	-4%	-8%	3%
COc1ccc(CNCCC(c2ccc(OC(C)C)cc2)C(C)C)cc1OC (stereo unspecified)	-1%	u	-28%	u	16µM*
CCn1c(CC(=O)Nc2ccccc2)nnc1SCC(=O)Nc1ccccc1C(=O)OC	-1%	-16%	-13%	-3%	-4%
O=Cc1ccc2ccc3cccnc3c2n1	5%	-2%	13%	u	-20%
CCCCc1n[nH]c2c1C(=O)CC(C)(C)C2	0%	2%	x	2%	-3%
Cc1ccc(CNC(=O)CSc2nc3n[nH]c(C)c3c(=N)n2-c2ccccc2Cl)cc1	8%	7%	x	u	-19%
O=C(COc1ccccc1[N+](=O)[O-])Nc1ccc(N2CCN(C(=O)c3cccs3)CC2)cc1	3%	-13%	5.8µM*	-27%	8%
O=C(/C=C/c1ccc(Br)o1)NC(c1ccccc1)c1ccccc1	5%	-9%	26µM*	-44%	-58%
CCN1CCN(CC(=O)N2N=C(c3cccs3)CC2c2ccc(OC)c(OC)c2)C(=O)C1=O (stereo unspecified)	-1%	-1%	-17%	-15%	0%
COc1cc(OC)cc(C(=O)NCC(=O)OC(C)C(=O)NC(C)C2CC3CCC2C3)c1 (stereo unspecified)	0%	0%	4%	0%	-23%
O=c1[nH]c(=O)n(CCOc2ccc(Cl)cc2)cc1Br	0%	-3%	-11%	5%	1%
O=C1/C(=C\c2cc(Cl)c(O)c(Cl)c2)SC(=S)N1Cc1ccccc1	0%	-24%	18µM*	238%	11µM*
CCOC(=O)c1cnc2ccc(OC)cc2c1Nc1cccc(C(C)=O)c1	8%	u	16µM*	-20%	-24%
CCC(O)(CC)C(=O)NN(C(=O)CCl)c1ccccc1	u	-4%	u	u	-25%
COc1ccc(-c2cc(C(F)(F)F)nc(SCCC(=O)NCc3ccccc3)n2)cc1	0%	-7%	-17%	u	-48%
